# Assay results reported in PubChem BioAssay AID1458 (National Center for Advancing Translational Sciences (NCATS), 2008).
# About 5,900 (2.8%) of roughly 210,000 compounds were called active. Roughly 5% stayed inconclusive and do not appear here. Calls follow the shape of the dose curve; as a rule, active = well fitted activation curve with a large enough effect; inconclusive = small, poorly fitted or top-dose-only effect; inactive = no such curve, though single readings can be large or run the other way. What follows is part of a selection rich in actives, with near analogues and random picks from the rest.
# Experiment: qHTS Assay for Enhancers of SMN2 Splice Variant Expression; also: nearly all actives have a fitted effect of over 55% in size; as to activity change, positive = activation: % of control where 0% means no effect
# Settings: HEK293 SMN2-luciferase splicing reporter, luminescence, 30-36 h; series mostly up to 46.1 µM; activity change, positive = activation: at the top concentration
# Method in brief: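 HEK293 cells carry an SMN2 minigene-luciferase reporter in which exon 7 inclusion puts luciferase in frame. Cells were seeded at 2000 cells/well, attached for 10-12 hours, then exposed to compounds for 30-36 hours at 37C before ONE-Glo luminescence.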
# Potency is read from the fitted curve at half-maximal effect.
Compound,Potency,"activity change, positive = activation"
CCCCCc1ccc(-c2ccc(C(=O)O)cc2)nc1,3.98 µM (active),–
NS(=O)(=O)c1ccc(NC(=O)C(=O)Nc2ccc3nc4n(c(=O)c3c2)CCCCC4)cc1,–,0.304% (inactive)
CCC1CCCCN1Cc1c(O)ccc2c(=O)c(Oc3ccccc3Cl)c(C(F)(F)F)oc12 (stereo not drawn),–,-6.73% (inactive)
O=C(Nc1ccc2oc(-c3ccc(O)c(Br)c3)nc2c1)c1cc2ccccc2o1,–,1.87% (inactive)
CCOc1ccc(-n2c(C)nc3c(cnn3-c3ccc(C)cc3)c2=O)cc1,–,8.1% (inactive)
CC(C)=CCN1CCC2(CCc3ccccc32)CC1,–,-7.89% (inactive)
CN(CC(=O)Nc1cccc(C(F)(F)F)c1)S(=O)(=O)c1cccs1,–,0.287% (inactive)
Cc1nc2ccccc2cc1C(=O)N/N=C/c1ccc([N+](=O)[O-])cc1,–,-19.1% (inactive)
Cc1ccc(C(=O)Cc2nnc(C)s2)cc1,12.6 µM (active),–
Cc1csc(NC(=S)Nc2cccc(Cl)c2)n1,14.1 µM (active),–
CCC(=O)N1CCc2cc(S(=O)(=O)NC(Cc3ccccc3)C(=O)NCc3ccc(C)cc3)ccc21 (stereo not drawn),–,2.27% (inactive)
Cc1cc(NS(=O)(=O)c2ccc(NC(=O)c3ccccc3C)cc2)nc(C)n1,–,-6.19% (inactive)
c1ccc(-c2noc(-c3cccs3)n2)nc1,2.82 µM (active),–
Cc1ccc(C)c(Cn2c(=O)n(CCC(=O)NCc3ccc4c(c3)OCO4)c(=O)c3sccc32)c1,–,-7.25% (inactive)
COc1ccc(CCNc2nc(-c3cccc(NC(C)=O)c3)cs2)cc1OC,–,-26.4% (inactive)
COc1ccc(-c2noc(-c3ccc(C)cc3)n2)cc1,17.8 µM (active),–
COc1ccc(C(=O)Nc2ccc(CN3CCOCC3)cc2)cc1,–,-18% (inactive)
O=[N+]([O-])c1ccccc1NCc1ccccc1Cl,–,-8.19% (inactive)
Cn1c(=O)n(C)c2cc(C(=O)Nc3ccc4c(c3)OCO4)ccc21,11.2 µM (active),–
COc1ccc2nc(Nc3nc4ccc(NC(C)=O)cc4s3)sc2c1,–,-6.86% (inactive)
COC(=O)c1ccccc1NC(=O)c1ccc(COc2ccccc2Cl)o1,–,-4.75% (inactive)
COc1ccc(C2CC(c3cccs3)=Nc3ccccc3S2)cc1OC (stereo not drawn),–,-15.2% (inactive)

Compound,Potency,"activity change, positive = activation"
CCOc1ccc2c(c1)C(c1ccc(C)cc1)=NNC(c1ccc(C)cc1)=N2,12.6 µM (active),–
Cc1nc(NC(=O)C2CCCCC2)sc1C,20 µM (active),–
COc1ccc2nc(NC(=O)[C@@H]3CCCN3C(=O)c3cccs3)sc2c1,–,2.5% (inactive)
COc1c(Cl)cc(C(=O)Nc2ccc(Cl)cn2)cc1Cl,–,20.7% (inactive)
CCc1nn(CC(=O)N2CCN(c3cc(C)ccc3C)CC2)c(=O)c2cc3occc3n12,–,2.38% (inactive)
N#C/C(=C\c1cccc(F)c1)c1nc(-c2cc3c(ccc4ccccc43)oc2=O)cs1,–,8.31% (inactive)
Cc1ccc(Cn2c(C)c3cnn(CC(=O)NCc4ccccc4)c(=O)c3c2C)cc1,–,-1.41% (inactive)
O=C(Nc1ccc(OC(F)(F)F)cc1)c1cc2c(=O)n3ccccc3nc2s1,–,4.24% (inactive)
Cc1cc(NC(=O)c2cnn3cccnc23)n(-c2ccccc2)n1,–,-9.99% (inactive)
CCc1ccc2oc(-c3ccc(C)c(NC(=O)/C=C/c4ccco4)c3)nc2c1,–,4.88% (inactive)
O=C(NC1=NCCS1)[C@H](Cc1ccccc1)N1C(=O)c2ccccc2C1=O,–,-21.6% (inactive)
CCCCOc1ccc(CN2C(=O)C(=O)c3cc(Br)cc(C)c32)cc1OC,–,-33.5% (inactive)
CCOc1ccc2nc(C(=O)N3CCCC(C)C3)sc2c1 (stereo not drawn),2.82 µM (active),–
N=c1oc2ccccc2cc1C(=O)N/N=C/c1ccccc1,–,-26.9% (inactive)
COc1ccc2c(c1)CCc1c(C(=O)Nc3cc(C)ccc3O)noc1-2,–,21.9% (inactive)
C/C(=N/NC(=O)c1ccc(NC(=O)c2ccc(F)cc2)cc1)c1ccccc1,–,10.8% (inactive)
Cc1cccc(NC(=O)C2CCCN2S(=O)(=O)c2cccc3nsnc23)c1C (stereo not drawn),–,-4.32% (inactive)
CCc1ccccc1NC(=O)N1CCC2(CC1)Oc1ccccc1C(=O)N2Cc1ccccc1F,–,2.64% (inactive)
Cc1ccc(-c2cc(-c3coc4ccccc4c3=O)c3c(n2)-c2cc(Cl)ccc2OC3)cc1,–,-0.83% (inactive)
COc1ccc(-c2cc(C(F)(F)F)nc(SCC(=O)N(C)Cc3ccccc3)n2)cc1OC,–,-25.9% (inactive)
CC(=O)NCCc1nc2cc(NC(=O)c3ccccc3)ccc2n1C,22.4 µM (active),–
Cc1ccc(C(=O)NC2CCN(C(=O)N3CCOCC3)CC2)cc1,–,-9.36% (inactive)

Compound,Potency,"activity change, positive = activation"
COc1ccccc1CNC(=O)CCn1c(=O)c2ccccc2n(CC(=O)Nc2cccc(Cl)c2)c1=O,–,1.83% (inactive)
Cn1c2ccccc2c(=O)c2c(=O)n(Cc3ccco3)c(COc3ccccc3)nc21,35.5 µM (active),–
COc1cc(Cl)c(C)cc1NC(=O)CCc1nc2cccnc2n1Cc1cccs1,–,-6.37% (inactive)
COc1ccccc1NC(=O)c1ccc(C)s1,12.6 µM (active),–
O=C(CSc1nnc(CNC(=O)c2ccccc2)n1-c1ccc(F)cc1)Nc1ccccc1F,–,-1.11% (inactive)
CCOc1ccc(OCc2cccc(C(=O)N(CC)CC)c2)cc1,5.01 µM (active),–
Cc1ccnc(N2CCCC(C(=O)Nc3cc(F)ccc3C)C2)n1 (stereo not drawn),–,-27.5% (inactive)
Brc1ccc(C2CC(c3ccccc3)=Nc3ccccc3N2)cc1 (stereo not drawn),11.2 µM (active),–
COc1ccc(NS(=O)(=O)c2ccc(NC(=S)NC(=O)CC(C)C)cc2)cc1,–,2.37% (inactive)
Cc1ccccc1OCC(=O)Nc1c(C(=O)Nc2ccccc2F)oc2ccccc12,–,13.5% (inactive)
Oc1cccc2ccc(/C=C/c3ccc(Br)s3)nc12,8.91 µM (active),–
Cc1ccc2nc(CC(=O)c3ccc4ccccc4c3)c(=O)[nH]c2c1,–,-3.77% [at 9.22 µM] (inactive)
O=C(Nc1ccc2c(c1)OCO2)c1ccc(N2C(=O)c3ccccc3C2=O)cc1,–,-0.0472% (inactive)
COc1cccc(C(=O)Nc2nc3ccc(S(C)(=O)=O)cc3s2)c1,–,18% (inactive)
S=c1[nH]nc(-c2cccnc2)n1/N=C/C(Cl)=C\c1ccccc1,12.6 µM (active),–
O=C(Cn1cc(C(=O)c2cccs2)c2ccccc21)NCc1cccs1,–,25.6% (inactive)
Cc1ccc(-n2nc3cc(C)c(NC(=O)c4cccnc4)cc3n2)cc1,–,-15.4% (inactive)
Cc1ccc(CNC(=O)C2CCN(S(=O)(=O)c3ccc4nc5c(c(C(=O)O)c4c3)CC(C)CC5)CC2)cc1 (stereo not drawn),–,4.28% (inactive)
COc1ccc(CN2C(=O)C(NC(=O)c3cccc(C)c3)(C(F)(F)F)N=C2c2ccccc2)cc1 (stereo not drawn),–,-6.05% (inactive)
C/C(=N\Nc1ncc(Cl)cc1Cl)c1ccc(S(=O)(=O)NCc2ccco2)cc1,12.6 µM (active),–
COc1cc(/C=C2/C(=O)ON=C2C)ccc1OCc1cccc(F)c1,12.6 µM (active),–
CCOCCCNC(=O)c1cn(CC)c2ccc(S(=O)(=O)N3CCc4ccccc4C3)cc2c1=O,–,-7.64% (inactive)

Compound,Potency,"activity change, positive = activation"
COc1ccc(C2=NOC3(CC(=O)N(c4ccc(C)cc4)C3=O)C2)cc1 (stereo not drawn),–,-1.53% (inactive)
CC(C)c1ccc2oc(-c3cc(NC(=O)c4cccs4)ccc3Cl)nc2c1,–,-26.1% (inactive)
Cn1cc([N+](=O)[O-])c(C(=O)Nc2cnn(Cc3ccc(F)cc3)c2)n1,–,-2.65% (inactive)
COc1ccc(C(=O)NC(=S)Nc2ccc(N3CCCC3)cc2)cc1OC,–,-14.4% (inactive)
Cc1csc2nc(COc3ccc(NC(=O)COc4ccccc4)cc3)cc(=O)n12,–,-17.9% (inactive)
O=C(Nc1ccc(Br)cc1)c1cc2nc(-c3ccccc3)cc(-c3ccccc3)n2n1,–,8.42% (inactive)
CC(C)=C(NC(=O)c1ccccc1)C(=O)N/N=C(\C)c1ccccc1O,–,-18.1% (inactive)
O=C(NCc1ccc2c(c1)OCO2)c1ccc(Cl)s1,–,5.84% (inactive)
COc1ccccc1-c1cc2nc(C)c(CCC(=O)NC3CCCCC3)c(C)n2n1,–,-6.73% (inactive)
FC(F)(F)c1cc(Nc2nc3ccccc3c3nncn23)ccc1Cl,–,-29.6% (inactive)
S=C(NCc1ccco1)Nc1ccc2c(c1)OCCO2,15.8 µM (active),–
CCCNC(=O)CCn1nc(-c2ccccc2)c2ccccc2c1=O,–,-2.38% (inactive)
CCOc1ccc2nc(SC(CC)C(=O)Nc3cc(C)on3)sc2c1 (stereo not drawn),–,18.4% (inactive)
CSc1ncccc1C(=O)Nc1nc2ccc(F)cc2s1,–,-21.2% (inactive)
O=C(/C=C\c1cn(-c2ccccc2)nc1-c1cccs1)N1CCOCC1,–,26.2% (inactive)
COc1cccc(CNC(=O)c2cc(=O)[nH]c3ccc(S(=O)(=O)N4CCCCC4)cc23)c1,–,2.53% (inactive)
O=C(c1ccco1)n1nc(-c2ccc(Cl)cc2)nc1NCc1ccccc1,–,9.32% (inactive)
O=C(Nc1ccn(Cc2ccccc2)n1)c1cccc(F)c1,2.82 µM (active),–
Cc1ccccc1NC(=O)NNC(=O)OC(C)(C)C,–,20.2% (inactive)
CCOc1ccc(OCC)c(NC(=O)CN(c2ccc(C)cc2)S(=O)(=O)c2c(C)n[nH]c2C)c1,–,-8.29% (inactive)
Cc1cccc(OCC(=O)N(Cc2ccc(C(C)C)cc2)Cc2ccco2)c1C,–,2.91% (inactive)
Cc1ccc(C(=O)NCCNC(=O)c2ccccc2)cc1,–,6.08% (inactive)

Compound,Potency,"activity change, positive = activation"
CC(C)(C)NC(=O)CSc1nc(-c2ccc(F)cc2)cc(C(F)(F)F)n1,–,17.7% (inactive)
CCOC(=O)c1c(NC(=O)CSc2cn(CCNC(=O)c3cccc(C(F)(F)F)c3)c3ccccc23)sc2c1CCC2,–,12.3% (inactive)
CCC(C(=O)Nc1cccc(Cl)c1C)n1nc(-c2ccc(C)cc2)ccc1=O (stereo not drawn),–,-3.41% (inactive)
CCC(C)(C)NC(=O)C(c1cccn1C)N(Cc1ccc(C)cc1)C(=O)Cn1nnc2ccccc21 (stereo not drawn),15.8 µM (active),–
COC(=O)Cn1cc(C(=O)c2cccs2)c2ccccc21,–,8.54% (inactive)
Clc1ccc2nc(CSc3ccccc3)cn2c1,3.16 µM (active),–
Cc1ccc(C(=O)CS(C)(=O)=O)cc1,–,12.3% (inactive)
C=CCNc1cnn(-c2ccc(C)cc2)c(=O)c1Cl,11.2 µM (active),–
CC(C)(C)OC(=O)N/N=C/c1ccc(C(=O)O)cc1,–,10.1% (inactive)
Nc1nc2c(ncn2[C@@H]2O[C@H](COP(=O)(O)OP(=O)(O)OP(=O)(O)O)[C@@H](O)C2O)c(=O)[nH]1 (stereo partly drawn),–,1.43% (inactive)
Fc1cc(F)c2nc(Nc3nc4c(F)cccc4s3)sc2c1,–,-20.1% (inactive)
Cc1cc(N/C=C\C(=O)c2ccc(Cl)c(Cl)c2)no1,–,10.9% (inactive)
CCCCCC(=O)Nc1ccc2oc(-c3ccncc3)nc2c1,–,-15.7% (inactive)
O=S(=O)(c1ccc(C2CCCCC2)cc1)N1CCN(c2ccc(Cl)c(Cl)c2)CC1,–,-6.14% (inactive)
Cc1ccc(S(=O)(=O)NCC(=O)N(CC(=O)NC2CCCCC2)Cc2ccco2)cc1,20 µM (active),–
CCOc1ccccc1N(C)C(=O)c1cc2c(s1)-c1ccccc1OC2,–,-13.3% (inactive)
COc1ccccc1-c1nnc(NC(=O)c2ccc3ncsc3c2)o1,14.1 µM (active),–
O=C(NCC1CCC(C(=O)O)CC1)OCc1ccccc1 (stereo not drawn),–,-2.66% (inactive)
c1ccc(-c2ccccc2OCCN2CCCCC2)cc1,–,-8.62% (inactive)
O=C(NCc1ccco1)c1cccn2c(=O)c3c4c(sc3nc12)CCCC4,–,-28.6% (inactive)
